From PubChem BioAssay (NCATS)
Records with an inconclusive call do not appear. Unmarked numbers belong to inactive results. The call rests on the fitted dose curve.

Molecular target: Atrial natriuretic peptide receptor 1 (Homo sapiens) (UniProt P16066)
Test: Natriuretic polypeptide receptor (hNpr1) antagonism - Pilot screen (AID 1347049);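 further: agonist-evoked cGMP luminescence read 20 min after hNppA addition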
Conditions: hNpr1 cells, antagonist mode cGMP read-out; series mostly up to 57.5 µM; activity change, negative = inhibition: at the top concentration
Outline: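 Readout is cGMP-driven firefly luciferase luminescence in HEK293 cells carrying hNpr1 and a PDE5-domain GloSensor, read before and 20 min after 0.1 nM hNppA stimulation. Cells had 2% substrate reagent for 2 h and test compound for 30 min.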
On the % scale 0 is the no-effect control and ±100 the full control effect.

Chain of Atrial natriuretic peptide receptor 1 (Homo sapiens) (P16066 whole entry, looked up): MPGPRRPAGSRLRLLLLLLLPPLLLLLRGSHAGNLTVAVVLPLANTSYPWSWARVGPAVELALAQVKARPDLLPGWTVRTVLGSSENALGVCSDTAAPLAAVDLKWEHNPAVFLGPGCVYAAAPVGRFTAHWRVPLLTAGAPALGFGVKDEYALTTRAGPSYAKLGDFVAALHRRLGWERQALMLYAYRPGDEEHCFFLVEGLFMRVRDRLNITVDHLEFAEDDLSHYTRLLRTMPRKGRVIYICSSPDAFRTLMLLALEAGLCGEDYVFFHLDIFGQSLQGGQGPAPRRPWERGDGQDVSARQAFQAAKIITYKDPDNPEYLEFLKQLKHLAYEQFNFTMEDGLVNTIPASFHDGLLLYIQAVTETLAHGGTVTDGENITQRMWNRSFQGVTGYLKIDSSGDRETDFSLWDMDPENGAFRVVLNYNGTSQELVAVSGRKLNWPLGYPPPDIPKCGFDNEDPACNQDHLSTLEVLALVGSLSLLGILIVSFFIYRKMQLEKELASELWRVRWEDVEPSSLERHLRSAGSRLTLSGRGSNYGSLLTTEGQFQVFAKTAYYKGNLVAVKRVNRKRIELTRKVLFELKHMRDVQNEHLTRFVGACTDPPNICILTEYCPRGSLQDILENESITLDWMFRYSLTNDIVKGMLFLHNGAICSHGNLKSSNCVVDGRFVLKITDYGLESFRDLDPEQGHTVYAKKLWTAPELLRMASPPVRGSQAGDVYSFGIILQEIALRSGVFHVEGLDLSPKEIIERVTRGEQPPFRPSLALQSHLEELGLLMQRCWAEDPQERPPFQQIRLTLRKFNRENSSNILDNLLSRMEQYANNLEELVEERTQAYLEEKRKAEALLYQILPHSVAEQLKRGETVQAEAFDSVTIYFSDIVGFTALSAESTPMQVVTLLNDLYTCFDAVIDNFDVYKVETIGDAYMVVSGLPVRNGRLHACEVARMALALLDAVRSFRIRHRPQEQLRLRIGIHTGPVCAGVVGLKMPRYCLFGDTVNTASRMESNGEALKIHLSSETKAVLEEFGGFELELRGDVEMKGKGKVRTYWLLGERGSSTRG

Structure (SMILES)	activity change, negative = inhibition
CCN(CC)CCOCCOC(=O)C1(c2ccccc2)CCCC1	5.89%
CC1=C(C)C(=O)C(CCCCC#CCCCC#CCO)=C(C)C1=O	5.72%
CN(C)C/C=C(/c1ccc(Br)cc1)c1cccnc1	1.25%
COCCCC/C(=N\OCCN)c1ccc(C(F)(F)F)cc1	-1.74%
NC(N)=NC(=O)Cc1c(Cl)cccc1Cl	2.16%
Cc1nc2sccn2c(=O)c1CCN1CCC(=C(c2ccc(F)cc2)c2ccc(F)cc2)CC1	-27.4%
C[N+](C)(C)CCCCCCCCCC[N+](C)(C)C	-8.44%
COc1ccc2c(c1OC)C(=O)O[C@@H]2[C@H]1c2c(cc3c(c2OC)OCO3)CCN1C	-29.3%
CC[N+](C)(C)c1cccc(O)c1	2.89%
CN(C)CC[C@@H](c1ccc(Br)cc1)c1ccccn1	16.4%
CN(C)CCN(Cc1cccs1)c1ccccn1	-1.32%
CN(C)CCCN1c2ccccc2Sc2ccc(C(F)(F)F)cc21	-4.79%
COCCc1ccc(OCC(O)CNC(C)C)cc1 (stereo not given)	6.24%
CC(C)COCC(CN(Cc1ccccc1)c1ccccc1)N1CCCC1 (stereo not given)	-4.76%
C#CCN(C)CCCOc1ccc(Cl)cc1Cl	-2.36%
COc1cc(C(=O)OCCCN2CCCN(CCCOC(=O)c3cc(OC)c(OC)c(OC)c3)CC2)cc(OC)c1OC	3.93%
CC1=NS(=O)(=O)c2cc(Cl)ccc2N1	4.18%
Cc1nc2ccccn2c(=O)c1CCN1CCC(C(=O)c2ccc(F)cc2)CC1	3.13%
OCCN1CCN(CCCN2c3ccccc3C=Cc3ccccc32)CC1	-8.97%
C[C@]12CCC(=O)C=C1CC[C@@H]1[C@@H]2CC[C@@]2(C)[C@H]1CC[C@]2(O)C(=O)CO	0.0794%
